Source: the supplement of paper PMC10681739

Columns and labels:
[1] = molecular target: T1, ETS1 (UniProt P14921); assay: ETS1 binding intensity (PBM fluorescence), ETS1 alone (arbitrary fluorescence units); higher = stronger binding; settings: ETS1 concentration 1 nM; RUNX1 concentration 0 nM
T1 sequence: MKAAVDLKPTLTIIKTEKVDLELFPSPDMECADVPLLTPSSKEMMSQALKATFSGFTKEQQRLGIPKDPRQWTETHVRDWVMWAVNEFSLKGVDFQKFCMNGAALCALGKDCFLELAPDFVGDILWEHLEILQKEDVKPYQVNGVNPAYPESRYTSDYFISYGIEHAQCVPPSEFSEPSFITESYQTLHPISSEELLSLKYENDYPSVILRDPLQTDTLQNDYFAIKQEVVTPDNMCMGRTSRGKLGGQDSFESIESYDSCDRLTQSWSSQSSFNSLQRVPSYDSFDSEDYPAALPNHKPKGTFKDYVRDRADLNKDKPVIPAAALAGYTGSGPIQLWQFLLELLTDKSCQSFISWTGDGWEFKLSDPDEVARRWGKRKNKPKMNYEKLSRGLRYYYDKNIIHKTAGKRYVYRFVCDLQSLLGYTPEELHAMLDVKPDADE

[2] = molecular target: RUNX1 (UniProt Q01196); assay: RUNX1 binding intensity (PBM fluorescence), RUNX1 alone (arbitrary fluorescence units); higher = stronger binding; settings: RUNX1 concentration 2 nM; ETS1 concentration 0 nM
Protocol: (§1)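 Cooperative gcPBM on 36-bp genomic probes with neighbouring ETS1 and RUNX1 sites. Recombinant human RUNX1 (2 nM) was incubated alone or with ETS1 (25 nM) and detected with anti-RUNX1 antibody plus Alexa488 secondary. Values are medians over 4 replicate spots; the RUNX1+ETS1 data were normalised to the RUNX1-only data. The probes sit in constant array flanks that are not printed.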

[3] = molecular target: T1, ETS1; assay: ETS1 binding intensity (PBM fluorescence) in presence of RUNX1, normalised to ETS1-only experiment (arbitrary fluorescence units); higher = stronger binding; settings: ETS1 concentration 1 nM; RUNX1 concentration 25 nM
[4] = molecular target: RUNX1 (UniProt Q01196); assay: RUNX1 binding intensity (PBM fluorescence) in presence of ETS1, normalised to RUNX1-only experiment (arbitrary fluorescence units); higher = stronger binding; settings: RUNX1 concentration 2 nM; ETS1 concentration 25 nM
Protocol: as §1
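For RUNX1 binding intensity (PBM fluorescence) in presence of ETS1, normalised to RUNX1-only experiment in this document: Full-length recombinant human ETS1 or RUNX1 bound to double-stranded 36-bp genomic probes on microarrays, detected by protein-specific primary antibody and Alexa488 secondary, spot fluorescence as median of four replicate spots.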
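For RUNX1 binding intensity (PBM fluorescence), RUNX1 alone in this document: Full-length recombinant human RUNX1 bound to double-stranded 36-bp genomic probes on a high-density microarray, scored as Alexa488 fluorescence per spot via anti-RUNX1 antibody, median of four replicate spots.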

Sequence of RUNX1 (Q01196 whole entry): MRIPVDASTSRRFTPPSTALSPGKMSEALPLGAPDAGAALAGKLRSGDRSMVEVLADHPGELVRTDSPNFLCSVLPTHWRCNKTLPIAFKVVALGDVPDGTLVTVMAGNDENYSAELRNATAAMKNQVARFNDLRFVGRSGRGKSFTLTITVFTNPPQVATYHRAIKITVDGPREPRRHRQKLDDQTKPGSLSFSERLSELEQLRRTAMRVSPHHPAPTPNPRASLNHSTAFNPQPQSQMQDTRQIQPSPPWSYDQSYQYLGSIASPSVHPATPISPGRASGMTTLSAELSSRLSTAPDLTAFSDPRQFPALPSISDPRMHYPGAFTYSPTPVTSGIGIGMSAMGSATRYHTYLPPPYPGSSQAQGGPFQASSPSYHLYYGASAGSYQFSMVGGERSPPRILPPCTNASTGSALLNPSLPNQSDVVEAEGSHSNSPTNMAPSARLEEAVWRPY

TACCTACATCCTGCCACCACCCGAGGGGACCGCAAG
ETS1 binding intensity [1]: 496
RUNX1 binding intensity [2]: 1050
ETS1 binding intensity [3]: 974
RUNX1 binding intensity [4]: 2810

AGTCCTGCCCACTTCCTGCCGCAAGAGAAATCCACT
ETS1 binding intensity [1]: 1930
RUNX1 binding intensity [2]: 1250
ETS1 binding intensity [3]: 3260
RUNX1 binding intensity [4]: 9180

AGACCCGGATATGCGCCGGGGACCCCCAGACCGCGC
ETS1 binding intensity [1]: 743
RUNX1 binding intensity [2]: 733
ETS1 binding intensity [3]: 697
RUNX1 binding intensity [4]: 969

CGGGTGGTGGCAGGATGTGGGTAGGGGGCCAGGCGA
ETS1 binding intensity [1]: 2930
RUNX1 binding intensity [2]: 895
ETS1 binding intensity [3]: 6860
RUNX1 binding intensity [4]: 2560

GCTCTGCAGGATGTGGCTGTGACCGCAGTGAGGAGC
ETS1 binding intensity [1]: 1290
RUNX1 binding intensity [2]: 1520
ETS1 binding intensity [3]: 11800
RUNX1 binding intensity [4]: 7480

CCTCTTGGTTTCCTGTCCCTCACCACAAGAAGCAGT
ETS1 binding intensity [1]: 625
RUNX1 binding intensity [2]: 1540
ETS1 binding intensity [3]: 1520
RUNX1 binding intensity [4]: 4520

AGTAGGATGGGAGGAAGTGGTTTGTAAGAGGAGGAC
ETS1 binding intensity [1]: 1780
RUNX1 binding intensity [2]: 769
ETS1 binding intensity [3]: 2740
RUNX1 binding intensity [4]: 1480

TTGGTCAGCCTGCTTCCGGCTGTGGCTTCAGTTAGT
ETS1 binding intensity [1]: 1770
RUNX1 binding intensity [2]: 774
ETS1 binding intensity [3]: 1920
RUNX1 binding intensity [4]: 1420

GGGGAAAGGAAGAGGAAACCGCGAGTGCAAAGGCCC
ETS1 binding intensity [1]: 679
RUNX1 binding intensity [2]: 1140
ETS1 binding intensity [3]: 1580
RUNX1 binding intensity [4]: 2330

GCGAGAGGGAGGAAGTGACTCACCAACCACAACAAA
ETS1 binding intensity [1]: 1480
RUNX1 binding intensity [2]: 970
ETS1 binding intensity [3]: 5020
RUNX1 binding intensity [4]: 1220

TCCCTCATGAGCTTCTTCCGCCCGCAACACGAGACT
ETS1 binding intensity [1]: 481
RUNX1 binding intensity [2]: 1280
ETS1 binding intensity [3]: 481
RUNX1 binding intensity [4]: 1840

CAGCTAGCCGGAAGAAGCTGCGGCGACAGCGTCCTG
ETS1 binding intensity [1]: 1690
RUNX1 binding intensity [2]: 759
ETS1 binding intensity [3]: 2110
RUNX1 binding intensity [4]: 1020

TGTTGTAGGGGAAGTGGTGTGTGGTATTCCTGGGGA
ETS1 binding intensity [1]: 797
RUNX1 binding intensity [2]: 811
ETS1 binding intensity [3]: 1690
RUNX1 binding intensity [4]: 1070

GCCTCCTCAGGAAATTGCCCAAAATAGCCACATGTC
ETS1 binding intensity [1]: 735
RUNX1 binding intensity [2]: 1090
ETS1 binding intensity [3]: 667
RUNX1 binding intensity [4]: 1240

CTCACAGCAGCCCCAGGAAACCACCTCTTCCTTCAG
ETS1 binding intensity [1]: 847
RUNX1 binding intensity [2]: 997
ETS1 binding intensity [3]: 876
RUNX1 binding intensity [4]: 1030

TGCGCGCCGGCTTCCGCTGCGGCCAGTCGGGCGGCG
ETS1 binding intensity [1]: 668
RUNX1 binding intensity [2]: 647
ETS1 binding intensity [3]: 635
RUNX1 binding intensity [4]: 1240

TCTAGTAAAAGAGGAAGTTCTTAACCACATTTCCAT
ETS1 binding intensity [1]: 2100
RUNX1 binding intensity [2]: 1020
ETS1 binding intensity [3]: 9250
RUNX1 binding intensity [4]: 1620

GTGCCCCGGACCTACGGATACCACACACAGACAGGC
ETS1 binding intensity [1]: 470
RUNX1 binding intensity [2]: 928
ETS1 binding intensity [3]: 460
RUNX1 binding intensity [4]: 869

TGCTTCTGAGGAAGTGATCTGTGGTCAAAGAAAGAA
ETS1 binding intensity [1]: 747
RUNX1 binding intensity [2]: 891
ETS1 binding intensity [3]: 2040
RUNX1 binding intensity [4]: 1180

AACTAAGTGCAGGGGAAGTTGTGGTTATTTTTTACC
ETS1 binding intensity [1]: 657
RUNX1 binding intensity [2]: 1270
ETS1 binding intensity [3]: 3360
RUNX1 binding intensity [4]: 1760

ATTCCTAGAGAGGAAATGCGGGCTCAGGGTGTCGGC
ETS1 binding intensity [1]: 1550
RUNX1 binding intensity [2]: 754
ETS1 binding intensity [3]: 1560
RUNX1 binding intensity [4]: 897

CTTCAAAGTCAGGAAACCGTTAAACCACACTGCATC
ETS1 binding intensity [1]: 716
RUNX1 binding intensity [2]: 1100
ETS1 binding intensity [3]: 1910
RUNX1 binding intensity [4]: 1360

AGCAACAGGAAAGAACAGCCTGACCACAGCAGCCAC
ETS1 binding intensity [1]: 393
RUNX1 binding intensity [2]: 948
ETS1 binding intensity [3]: 727
RUNX1 binding intensity [4]: 1050

TCTGGATTTCCTGTGGGGCTCTCCCACAAGCAGTAC
ETS1 binding intensity [1]: 518
RUNX1 binding intensity [2]: 721
ETS1 binding intensity [3]: 506
RUNX1 binding intensity [4]: 1390

CAACTGACCGGACAGAACACAGCCACAAAACACGAG
ETS1 binding intensity [1]: 512
RUNX1 binding intensity [2]: 944
ETS1 binding intensity [3]: 507
RUNX1 binding intensity [4]: 824
